From the OligoGym collection come the findings set out here.
Further: reference of the scale not given here.

For the first assay, the target named is HERC3. The assay can be described thus: pooled miR-30 sensor sort-seq; sequence = guide strand. To be noted: shRNA.
In the case of TATCTGAACAACACCATTGATT, the sensor-assay potency score (higher = more potent) is -0.697.

The sequence ATAATATCTGAACAACACCATT yielded a sensor-assay potency score (higher = more potent) of -1.67.

Take TACATTGAGTAACTTCTTGTAG: the sensor-assay potency score (higher = more potent) came to 0.402.

Turning to TTGAACTATATGCACACACATA, the sensor-assay potency score (higher = more potent) was -1.08.

TAACTTCTCAAATAACACCCTA came in with a sensor-assay potency score (higher = more potent) of -0.57.

TACTTTGCCACCACACACCTTT displayed a sensor-assay potency score (higher = more potent) of 0.0362.

Turning to TTCAGCTTTTGTATTAACCTGG, the sensor-assay potency score (higher = more potent) is 0.299.

In turn, TAGCTTTCTCGGCAGATCGTGA yielded a sensor-assay potency score (higher = more potent) of -0.772.

For the sequence TTTACATTGAGTAACTTCTTGT, the sensor-assay potency score (higher = more potent) was -0.154.

Consider TTGTGCTCTACAAAACACGTGT, for which the sensor-assay potency score (higher = more potent) was determined as 0.203.

TTATCTAGTACTTTGCTGGGGT displayed a sensor-assay potency score (higher = more potent) of 0.669.

A further assay concerns the target HES7. Described as above. The conditions noted are these: shRNA.
For the sequence AAACCGGACAAGTAGCAGCTGG, the sensor-assay potency score (higher = more potent) is -0.705.

On to TTGGGCGCCCCGTCTTGTCTGT, for which the sensor-assay potency score (higher = more potent) is -1.06.

As to TATCTCCGCTTTCTCCAGCTTC, the sensor-assay potency score (higher = more potent) is -1.2.

Take AAGCGAAGCAGGCACTCGCGGA: the sensor-assay potency score (higher = more potent) is -1.48.

On to TTCCGGAGGTTCTGGTCCCGGG, for which the sensor-assay potency score (higher = more potent) is -1.41.

AACCGGACAAGTAGCAGCTGGC came in with a sensor-assay potency score (higher = more potent) of -1.06.

On to ATATAGACCACATCTCACCCGC, for which the sensor-assay potency score (higher = more potent) is -0.0228.

As for AGCGGCTTGAGCATCTTGGGGC, the sensor-assay potency score (higher = more potent) was -0.755.

As for TTTGGGGCGCAGATAGCCGTGC, the sensor-assay potency score (higher = more potent) is -0.737.

The sequence TTTCTCCAGCTTCGGGTTCCGG came in with a sensor-assay potency score (higher = more potent) of -1.22.

TCCGCTTTCTCCAGCTTCGGGT returned a sensor-assay potency score (higher = more potent) of -1.29.

Turning to TTCGCTCCCTCAAGTAGCCCAC, the sensor-assay potency score (higher = more potent) was -0.598.
